In PubChem BioAssay (NCATS):
Inconclusive results are not listed. Where a call stands in place of a potency, no number is given. The source made the active and inactive calls. The call rests on the fitted dose curve; in most records, active means well fitted inhibition curve with a large enough effect; inconclusive means small, poorly fitted or top-dose-only effect; inactive means no such curve, though single readings can be large or run the other way.

Test: qHTS for Inhibitors of the Aldehyde Dehydrogenase Family (ALDH1A2, ALDH1A3, ALDH2, ALDH3A1) (AID 2061307); further: nearly all actives have a fitted effect of over 50% in size; on potency: test system not described further here
Conditions: ALDH inhibition qHTS; series mostly up to 50.3 µM
Potency means the concentration at half of the fitted maximal effect.

Compound | Potency
N#Cc1ccc(-c2ccc(CNc3ccc(N4CCOCC4)cc3)cn2)cc1 | 6.34 µM (active)
CN(C)c1ccc(-c2csc(N3CCC(C(N)=O)CC3)n2)cc1 | 11.3 µM (active)
CC(=O)N1CCN(c2ccc(NCc3ccc(Br)o3)cc2)CC1 | 10.1 µM (active)
CC(=O)c1c(C)n(-c2cccc(C)c2)c2ccc(OC(=O)COc3ccccc3)cc12 | inactive
CSCCC(NS(=O)(=O)c1ccc2c(c1)oc(=O)n2C)C(=O)N1CCN(c2ccc(C(C)=O)cc2)CC1 (stereo not given) | inactive
COc1ccc(-n2c(C)c(C(C)=O)c3cc(OC(=O)c4ccc(C)cc4)ccc32)cc1 | inactive
CN1CCN(C(=O)c2cccc(-c3ccc(CNc4ccc(N5CCN(C(=O)OC(C)(C)C)CC5)cc4)o3)c2)CC1 | inactive
N#CNC(=O)c1ccc(-n2cccc2/C=C2\NC(=O)N(CC(=O)Nc3ccc(F)cc3)C2=O)cc1 | 4 µM (active)
Cc1cccc(-c2ccccc2C=O)c1 | inactive
Cc1ccsc1CN(C)c1ncnc2ccc(-c3oc(-c4ccccc4)nc3C)cc12 | 12.6 µM (active)
CC(=O)N1CCN(c2ccc(NCc3ccco3)cc2)CC1 | 4 µM (active)
CCn1cnc2c(Nc3ccc(CC(=O)N=C(N)N)cc3)nc(C#N)nc21 | inactive
Cc1oc(-c2ccccc2F)nc1CS(=O)(=O)CC(=O)N1CCN(c2cccc(C(F)(F)F)c2)CC1 | inactive
CCOC(=O)c1c(C)n(-c2ccc(OC)cc2)c2ccc(OC(=O)COc3ccccc3)cc12 | inactive
CC(=O)c1c(C)n(-c2cccc(Cl)c2)c2ccc(OC(=O)c3ccccc3)cc12 | inactive
CCOC(=O)c1c(C)n(-c2ccccc2)c2ccc(OC(=O)c3ccccc3)cc12 | inactive
Cc1cc(NS(=O)(=O)c2ccc(Nc3nc(-c4ccc(C)c(C)c4)cs3)cc2)no1 | 0.896 µM (active)
Cc1ccc(CNc2ncnc3ccc(-c4ccc([C@@H](C)O)o4)cc23)o1 | inactive
Cn1sc(=O)n(Cc2ccccc2)c1=O | 10.1 µM (active)
Cc1ccc(CNc2ncnc3ccc(-c4oc(-c5ccccc5)nc4C)cc23)o1 | inactive

Compound | Potency
O=C(CCC1CCCN(S(=O)(=O)c2ccccc2F)C1)NCCCN1CCOCC1 (stereo not given) | inactive
Cc1ccc(S(=O)(=O)Nc2cnccc2C(=O)Nc2nc(-c3ccco3)cs2)cc1 | 7.98 µM (active)
CC(=O)c1c(C)n(-c2ccc(Cl)cc2)c2ccc(OC(=O)COc3ccccc3)cc12 | inactive
Cc1cc(C)cc(-c2ccccc2C=O)c1 | inactive
COc1ccc(Cl)cc1C(=O)NCc1nnc2cc(-c3nc(C)no3)ccn12 | inactive
CC(=O)c1c(C)n(-c2ccc(C)cc2)c2ccc(OC(=O)COc3ccccc3)cc12 | inactive
O=C1Cc2cc(S(=O)(=O)N3CCN(c4ccc(Cl)cc4)CC3)ccc2N1 | inactive
Cc1ccc2nc3sc(C(=O)NC4CCC(O)CC4)cc3cc2c1 (stereo not given) | 6.34 µM (active)
Nc1cc(S(=O)(=O)N2CCN(S(=O)(=O)c3ccc4c(c3)OCCO4)CC2)ccn1 | inactive
Cc1ccc(-c2cccc(C=O)c2)c(C)c1 | inactive
COc1ccc2c(c1)c(C(=O)CN(C)C)c(C)n2C | inactive
O=C(Nc1ncc(Cc2ccc(C(F)(F)F)cc2)s1)c1ccc(-c2ccccc2[N+](=O)[O-])o1 | 12.7 µM (active)
COc1cc(O)c(C(CC(=O)N2C[C@H](C)C[C@H](C)C2)c2ccc3c(c2)OCO3)c(OC)c1 (stereo not given in full) | inactive
COc1ccc(-c2nc3ccccc3c(=O)n2Cc2ccccc2)cc1CNc1ccc(NC(C)=O)cc1 | 12.7 µM (active)
Cc1cccc(C(=O)NCc2nnc3cc(-c4nc(C)no4)ccn23)c1 | inactive
Cc1cc(C)cc(-c2ccc(C=O)cc2)c1 | inactive
Cc1ccc(-c2ccccc2C=O)c(C)c1 | inactive
COc1cccc(S(=O)(=O)NC2CCN(C#N)C2)c1 (stereo not given) | inactive
C[C@@H](CO)Nc1cc2c(cc1[S+](=O)([O-])Nc1ccc(Cl)c(Cl)c1)CCC(=O)N2 | inactive
O=C(NCC(=O)N1CCN(Cc2ccccc2)CC1)c1cccc(-c2ccsc2)c1 | inactive
